Among the data in article PMC7862700, “An all-to-all approach to the identification of sequence-specific readers for epigenetic DNA modifications on cytosine” are binding signal values, retold here.

Common to all, as to test: DAPPL (digital affinity profiling via proximity ligation, sequencing); 10 mM Tris-HCl pH 7.5, 50 mM NaCl, 1 mM DTT, 4% glycerol, room temperature, 30 min; GST-TFs on glutathione beads, 16-mer random dsDNA library, 0.1% formaldehyde crosslink after washing; high values mean tight binding
In one experiment the target is T1, FLI1 (Homo sapiens, UniProt Q01543 1-452).
T1 sequence: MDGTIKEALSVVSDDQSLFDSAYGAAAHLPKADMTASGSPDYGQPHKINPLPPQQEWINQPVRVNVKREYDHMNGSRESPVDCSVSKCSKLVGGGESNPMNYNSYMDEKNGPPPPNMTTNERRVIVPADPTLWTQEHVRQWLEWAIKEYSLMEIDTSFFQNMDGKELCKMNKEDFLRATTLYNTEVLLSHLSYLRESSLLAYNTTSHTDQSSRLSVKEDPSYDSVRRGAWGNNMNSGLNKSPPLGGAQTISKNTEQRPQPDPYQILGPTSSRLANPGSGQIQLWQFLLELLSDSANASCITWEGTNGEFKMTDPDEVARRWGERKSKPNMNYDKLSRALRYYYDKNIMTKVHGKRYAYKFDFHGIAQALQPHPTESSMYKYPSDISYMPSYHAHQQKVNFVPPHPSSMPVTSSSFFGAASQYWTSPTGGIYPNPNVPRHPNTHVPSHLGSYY
Particulars: protein: recombinant; tags: N-terminal GST; dsDNA, one strand shown. The gist of the method:
(§1)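 Each value of binding signal is a hexamer's read frequency for a factor divided by the same hexamer's frequency in the tag-only sample. Barcoded, bead-captured GST fusions of human transcription factors made in yeast were pooled with that sample and incubated with 200 nmole of a random double-stranded 16-mer DNA library in Tris/NaCl/DTT/glycerol buffer at room temperature for 30 min. Washing, 0.1% formaldehyde crosslinking, proximity ligation, PCR and Illumina NextSeq500 sequencing followed.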

A further experiment addresses T2, ELK1 (Homo sapiens, UniProt P19419 1-428).
T2 sequence: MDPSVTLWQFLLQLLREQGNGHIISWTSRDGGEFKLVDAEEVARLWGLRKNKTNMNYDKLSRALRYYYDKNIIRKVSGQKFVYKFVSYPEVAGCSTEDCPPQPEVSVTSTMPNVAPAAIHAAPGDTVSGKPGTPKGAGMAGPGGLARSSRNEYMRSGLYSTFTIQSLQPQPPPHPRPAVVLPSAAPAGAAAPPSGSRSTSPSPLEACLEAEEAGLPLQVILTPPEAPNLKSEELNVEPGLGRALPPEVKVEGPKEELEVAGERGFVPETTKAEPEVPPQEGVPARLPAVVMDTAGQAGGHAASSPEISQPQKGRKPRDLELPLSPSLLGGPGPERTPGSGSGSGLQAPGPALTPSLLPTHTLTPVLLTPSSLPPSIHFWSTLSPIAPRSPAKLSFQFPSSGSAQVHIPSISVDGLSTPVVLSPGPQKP
Particulars: protein: recombinant; tags: N-terminal GST; dsDNA, one strand shown. In a few lines:
as §1

The next experiment addresses T3, GABPA (Homo sapiens, UniProt Q06546 1-454).
T3 sequence: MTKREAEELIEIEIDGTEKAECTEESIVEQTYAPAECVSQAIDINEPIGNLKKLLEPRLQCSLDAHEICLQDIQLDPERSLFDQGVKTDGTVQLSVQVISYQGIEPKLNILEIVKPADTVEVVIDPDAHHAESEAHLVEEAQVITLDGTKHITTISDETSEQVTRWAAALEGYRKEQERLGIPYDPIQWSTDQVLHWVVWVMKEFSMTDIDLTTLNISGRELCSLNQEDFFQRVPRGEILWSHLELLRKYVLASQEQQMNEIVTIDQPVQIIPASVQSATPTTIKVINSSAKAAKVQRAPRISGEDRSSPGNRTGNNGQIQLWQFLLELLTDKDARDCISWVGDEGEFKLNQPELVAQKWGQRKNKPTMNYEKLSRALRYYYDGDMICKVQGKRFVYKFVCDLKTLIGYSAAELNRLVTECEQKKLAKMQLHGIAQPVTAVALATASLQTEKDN
The note with it: protein: recombinant; tags: N-terminal GST; dsDNA, one strand shown. In a few lines:
as §1

A further experiment addresses T4, ERG (Homo sapiens, UniProt P11308 1-479).
T4 sequence: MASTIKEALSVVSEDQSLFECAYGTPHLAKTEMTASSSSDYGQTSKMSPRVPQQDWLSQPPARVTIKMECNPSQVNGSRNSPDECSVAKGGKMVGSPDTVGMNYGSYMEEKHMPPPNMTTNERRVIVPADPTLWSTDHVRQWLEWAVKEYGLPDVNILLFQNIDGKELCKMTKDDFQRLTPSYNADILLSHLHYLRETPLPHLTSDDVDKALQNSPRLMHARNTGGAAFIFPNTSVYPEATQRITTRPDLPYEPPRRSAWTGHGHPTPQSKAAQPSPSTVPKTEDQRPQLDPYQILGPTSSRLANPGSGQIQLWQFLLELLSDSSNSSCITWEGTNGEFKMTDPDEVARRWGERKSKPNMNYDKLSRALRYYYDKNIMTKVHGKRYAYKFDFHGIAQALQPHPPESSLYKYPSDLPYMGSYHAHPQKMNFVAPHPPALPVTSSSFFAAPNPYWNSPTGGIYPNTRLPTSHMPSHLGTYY
The note with it: protein: recombinant; tags: N-terminal GST; dsDNA, one strand shown. In a few lines: as §1

The target of another experiment is ELF1 (Homo sapiens, UniProt P32519 1-619). The note with it: protein: recombinant; tags: N-terminal GST; dsDNA, one strand shown. The gist of the method: as §1
In another experiment the target is T5, EHF (Homo sapiens, UniProt Q9NZC4 1-300).
T5 sequence: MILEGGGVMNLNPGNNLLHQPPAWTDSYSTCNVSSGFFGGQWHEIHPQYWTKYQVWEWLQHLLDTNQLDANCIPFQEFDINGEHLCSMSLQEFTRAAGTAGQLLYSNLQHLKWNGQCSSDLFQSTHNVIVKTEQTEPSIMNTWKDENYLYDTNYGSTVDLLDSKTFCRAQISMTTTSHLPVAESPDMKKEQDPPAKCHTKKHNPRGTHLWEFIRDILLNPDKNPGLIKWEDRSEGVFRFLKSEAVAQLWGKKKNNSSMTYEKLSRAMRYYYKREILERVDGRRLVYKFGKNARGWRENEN
The note with it: protein: recombinant; tags: N-terminal GST; dsDNA, one strand shown. In a few lines:
as §1

The next experiment concerns the target SPI1 (Homo sapiens, UniProt P17947 1-270). The note with it: protein: recombinant; tags: N-terminal GST; dsDNA, one strand shown. The gist of the method:
as §1

For the next experiment, the target named is SPIB (Homo sapiens, UniProt Q01892 1-262). Particulars: protein: recombinant; tags: N-terminal GST; dsDNA, one strand shown. In a few lines:
as §1

The next experiment concerns the target T6, ELK3 (Homo sapiens, UniProt P41970 1-407).
T6 sequence: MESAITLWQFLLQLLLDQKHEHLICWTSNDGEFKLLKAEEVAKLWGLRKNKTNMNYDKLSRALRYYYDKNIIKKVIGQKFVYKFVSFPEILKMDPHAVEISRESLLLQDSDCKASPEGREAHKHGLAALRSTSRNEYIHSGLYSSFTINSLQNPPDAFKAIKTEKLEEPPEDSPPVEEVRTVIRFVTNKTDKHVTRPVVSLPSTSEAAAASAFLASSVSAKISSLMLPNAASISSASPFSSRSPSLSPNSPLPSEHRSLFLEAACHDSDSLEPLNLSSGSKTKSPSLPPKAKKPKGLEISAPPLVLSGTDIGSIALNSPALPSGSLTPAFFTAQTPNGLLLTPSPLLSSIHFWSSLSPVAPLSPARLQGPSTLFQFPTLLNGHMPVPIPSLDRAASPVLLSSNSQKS
The note with it: protein: recombinant; tags: N-terminal GST; dsDNA, one strand shown. The gist of the method: as §1

The next experiment concerns the target T7, FEV (Homo sapiens, UniProt Q99581 1-238).
T7 sequence: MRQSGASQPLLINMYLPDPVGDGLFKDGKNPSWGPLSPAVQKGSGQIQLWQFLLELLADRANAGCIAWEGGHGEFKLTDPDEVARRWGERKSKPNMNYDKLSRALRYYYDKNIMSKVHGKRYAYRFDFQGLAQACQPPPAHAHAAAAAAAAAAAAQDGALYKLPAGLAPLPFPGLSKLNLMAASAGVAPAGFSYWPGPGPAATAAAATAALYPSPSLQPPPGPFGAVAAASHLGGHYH
Particulars: protein: recombinant; tags: N-terminal GST; dsDNA, one strand shown. The gist of the method:
as §1

Another experiment deals with ETV5 (Homo sapiens, UniProt P41161 1-510). Particulars: protein: recombinant; tags: N-terminal GST; dsDNA, one strand shown. The gist of the method: as §1
The target of the next experiment is HSF1 (Homo sapiens, UniProt Q00613 1-529). The note with it: protein: recombinant; tags: N-terminal GST; chain copies: 3; dsDNA, one strand shown. In a few lines:
as §1

The target in a further experiment is T8, SPIC (Homo sapiens, UniProt Q8N5J4 1-248).
T8 sequence: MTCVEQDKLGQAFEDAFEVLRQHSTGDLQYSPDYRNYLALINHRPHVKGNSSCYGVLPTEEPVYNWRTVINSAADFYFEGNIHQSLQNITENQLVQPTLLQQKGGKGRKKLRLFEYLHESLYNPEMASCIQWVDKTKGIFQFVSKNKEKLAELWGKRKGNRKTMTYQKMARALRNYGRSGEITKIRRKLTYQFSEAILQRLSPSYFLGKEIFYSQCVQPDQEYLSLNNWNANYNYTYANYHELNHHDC
The note with it: protein: recombinant; tags: N-terminal GST; dsDNA, one strand shown. The gist of the method:
as §1

A further experiment addresses ELF4 (Homo sapiens, UniProt Q99607 1-663). Particulars: protein: recombinant; tags: N-terminal GST; dsDNA, one strand shown. In a few lines:
as §1

The next experiment deals with T9, ELK4 (Homo sapiens, UniProt P28324-2 1-405).
T9 sequence: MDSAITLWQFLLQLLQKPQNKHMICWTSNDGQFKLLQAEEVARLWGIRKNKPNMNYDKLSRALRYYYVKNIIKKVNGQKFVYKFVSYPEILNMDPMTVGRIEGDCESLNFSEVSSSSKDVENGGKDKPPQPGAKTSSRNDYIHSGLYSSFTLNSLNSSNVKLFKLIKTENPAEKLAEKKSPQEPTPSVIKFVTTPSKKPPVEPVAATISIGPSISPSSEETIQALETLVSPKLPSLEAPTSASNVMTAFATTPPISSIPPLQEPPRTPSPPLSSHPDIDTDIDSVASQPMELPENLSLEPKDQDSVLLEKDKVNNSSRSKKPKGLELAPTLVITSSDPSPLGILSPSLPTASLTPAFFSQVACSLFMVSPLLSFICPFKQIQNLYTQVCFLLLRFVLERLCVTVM
Particulars: protein: recombinant; tags: N-terminal GST; dsDNA, one strand shown. In a few lines: as §1

Another experiment concerns the target T10, ETV2 (Homo sapiens, UniProt O00321 1-342).
T10 sequence: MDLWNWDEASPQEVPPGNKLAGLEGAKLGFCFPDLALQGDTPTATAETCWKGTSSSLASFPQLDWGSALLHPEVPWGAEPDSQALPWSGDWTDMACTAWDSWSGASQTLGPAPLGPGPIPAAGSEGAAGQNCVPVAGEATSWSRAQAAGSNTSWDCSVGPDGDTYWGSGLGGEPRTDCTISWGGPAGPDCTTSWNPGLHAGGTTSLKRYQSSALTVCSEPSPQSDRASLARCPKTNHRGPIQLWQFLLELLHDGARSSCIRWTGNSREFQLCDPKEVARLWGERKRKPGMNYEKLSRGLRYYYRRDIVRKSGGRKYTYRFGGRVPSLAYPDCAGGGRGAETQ
Particulars: protein: recombinant; tags: N-terminal GST; dsDNA, one strand shown. In a few lines:
as §1

The next experiment deals with T11, ELF3 (Homo sapiens, UniProt P78545 1-371).
T11 sequence: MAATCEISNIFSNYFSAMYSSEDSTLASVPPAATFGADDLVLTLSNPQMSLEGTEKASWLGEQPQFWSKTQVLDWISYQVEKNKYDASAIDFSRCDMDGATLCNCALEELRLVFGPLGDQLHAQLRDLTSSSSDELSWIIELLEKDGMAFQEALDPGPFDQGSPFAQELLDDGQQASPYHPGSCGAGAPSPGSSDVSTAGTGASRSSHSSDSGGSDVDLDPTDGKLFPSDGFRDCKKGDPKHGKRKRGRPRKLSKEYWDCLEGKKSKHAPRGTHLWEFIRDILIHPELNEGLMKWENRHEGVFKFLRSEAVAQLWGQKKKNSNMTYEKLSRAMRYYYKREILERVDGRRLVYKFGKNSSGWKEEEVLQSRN
The note with it: protein: recombinant; tags: N-terminal GST; dsDNA, one strand shown. The gist of the method: as §1

In another experiment the target is CRX (Homo sapiens, UniProt O43186 1-299). The note with it: protein: recombinant; tags: N-terminal GST; dsDNA, one strand shown. The gist of the method:
as §1

The target in a further experiment is ETV1 (Homo sapiens, UniProt P50549 1-477). The note with it: protein: recombinant; tags: N-terminal GST; dsDNA, one strand shown. In a few lines: as §1
ETV1, sequence (P50549 whole entry): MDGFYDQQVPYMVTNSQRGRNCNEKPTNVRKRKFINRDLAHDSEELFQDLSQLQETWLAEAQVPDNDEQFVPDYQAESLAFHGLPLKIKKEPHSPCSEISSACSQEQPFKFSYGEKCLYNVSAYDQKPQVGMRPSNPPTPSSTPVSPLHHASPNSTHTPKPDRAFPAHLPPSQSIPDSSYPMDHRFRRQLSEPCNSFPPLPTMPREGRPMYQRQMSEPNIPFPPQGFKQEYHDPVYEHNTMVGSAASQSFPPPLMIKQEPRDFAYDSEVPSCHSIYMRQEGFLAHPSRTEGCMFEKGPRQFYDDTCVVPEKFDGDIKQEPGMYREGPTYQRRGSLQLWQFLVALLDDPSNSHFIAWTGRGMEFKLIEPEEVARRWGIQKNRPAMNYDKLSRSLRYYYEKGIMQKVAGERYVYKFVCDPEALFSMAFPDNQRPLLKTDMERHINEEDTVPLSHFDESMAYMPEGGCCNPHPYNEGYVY

ELF1, sequence (P32519 whole entry): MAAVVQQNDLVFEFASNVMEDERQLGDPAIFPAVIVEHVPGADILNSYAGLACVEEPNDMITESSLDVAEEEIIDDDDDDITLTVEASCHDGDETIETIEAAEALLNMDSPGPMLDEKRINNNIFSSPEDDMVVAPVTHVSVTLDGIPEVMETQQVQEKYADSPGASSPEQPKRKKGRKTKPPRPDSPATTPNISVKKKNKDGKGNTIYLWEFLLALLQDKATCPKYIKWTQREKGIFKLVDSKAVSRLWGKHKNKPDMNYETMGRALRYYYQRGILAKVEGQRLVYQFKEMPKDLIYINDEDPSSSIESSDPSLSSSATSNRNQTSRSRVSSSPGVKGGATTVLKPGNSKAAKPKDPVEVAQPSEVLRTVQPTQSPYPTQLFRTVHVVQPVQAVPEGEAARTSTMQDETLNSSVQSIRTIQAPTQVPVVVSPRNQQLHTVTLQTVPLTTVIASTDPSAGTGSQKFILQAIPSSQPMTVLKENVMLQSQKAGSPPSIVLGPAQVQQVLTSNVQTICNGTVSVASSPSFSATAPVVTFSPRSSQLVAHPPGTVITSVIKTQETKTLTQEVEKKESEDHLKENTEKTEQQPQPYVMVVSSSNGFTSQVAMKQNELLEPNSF
SPIB, sequence (Q01892 whole entry): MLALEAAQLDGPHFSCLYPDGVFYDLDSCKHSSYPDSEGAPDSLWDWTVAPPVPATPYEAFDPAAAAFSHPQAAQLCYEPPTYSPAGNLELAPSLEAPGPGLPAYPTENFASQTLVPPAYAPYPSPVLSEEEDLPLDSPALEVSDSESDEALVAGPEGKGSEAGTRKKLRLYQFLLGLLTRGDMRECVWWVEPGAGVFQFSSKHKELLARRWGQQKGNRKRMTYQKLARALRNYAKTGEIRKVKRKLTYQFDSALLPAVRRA
ETV5, sequence (P41161 whole entry): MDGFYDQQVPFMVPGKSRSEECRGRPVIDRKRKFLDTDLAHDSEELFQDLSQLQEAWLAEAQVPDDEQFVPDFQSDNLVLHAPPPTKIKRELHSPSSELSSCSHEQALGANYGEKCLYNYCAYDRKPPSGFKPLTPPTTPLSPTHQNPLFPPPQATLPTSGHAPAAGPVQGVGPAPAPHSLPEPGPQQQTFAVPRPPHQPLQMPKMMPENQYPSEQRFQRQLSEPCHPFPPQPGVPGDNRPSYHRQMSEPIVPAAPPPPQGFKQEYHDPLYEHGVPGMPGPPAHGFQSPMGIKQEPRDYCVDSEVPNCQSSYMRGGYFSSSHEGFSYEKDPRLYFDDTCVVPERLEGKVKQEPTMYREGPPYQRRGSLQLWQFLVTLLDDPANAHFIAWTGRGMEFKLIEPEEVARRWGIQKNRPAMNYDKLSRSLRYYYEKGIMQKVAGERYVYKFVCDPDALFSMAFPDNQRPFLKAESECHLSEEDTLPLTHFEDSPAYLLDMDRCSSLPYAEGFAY
ELF4, sequence (Q99607 whole entry): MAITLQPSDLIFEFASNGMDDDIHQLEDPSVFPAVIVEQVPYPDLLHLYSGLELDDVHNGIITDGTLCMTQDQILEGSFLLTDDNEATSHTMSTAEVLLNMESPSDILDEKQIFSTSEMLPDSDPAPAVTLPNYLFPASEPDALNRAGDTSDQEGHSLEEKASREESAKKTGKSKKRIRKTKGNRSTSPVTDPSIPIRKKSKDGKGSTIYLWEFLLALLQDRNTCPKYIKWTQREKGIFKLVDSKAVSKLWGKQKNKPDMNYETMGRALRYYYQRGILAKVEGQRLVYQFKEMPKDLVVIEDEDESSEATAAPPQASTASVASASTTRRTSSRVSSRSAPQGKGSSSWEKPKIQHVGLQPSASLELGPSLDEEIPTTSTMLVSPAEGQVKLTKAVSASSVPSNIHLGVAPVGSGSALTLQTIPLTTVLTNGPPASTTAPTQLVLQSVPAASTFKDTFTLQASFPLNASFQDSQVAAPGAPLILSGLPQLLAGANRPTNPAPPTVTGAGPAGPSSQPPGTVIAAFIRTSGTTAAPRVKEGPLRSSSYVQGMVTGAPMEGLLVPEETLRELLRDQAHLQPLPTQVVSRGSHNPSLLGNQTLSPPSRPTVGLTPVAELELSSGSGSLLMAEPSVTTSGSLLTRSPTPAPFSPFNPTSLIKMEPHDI
CRX, sequence (O43186 whole entry): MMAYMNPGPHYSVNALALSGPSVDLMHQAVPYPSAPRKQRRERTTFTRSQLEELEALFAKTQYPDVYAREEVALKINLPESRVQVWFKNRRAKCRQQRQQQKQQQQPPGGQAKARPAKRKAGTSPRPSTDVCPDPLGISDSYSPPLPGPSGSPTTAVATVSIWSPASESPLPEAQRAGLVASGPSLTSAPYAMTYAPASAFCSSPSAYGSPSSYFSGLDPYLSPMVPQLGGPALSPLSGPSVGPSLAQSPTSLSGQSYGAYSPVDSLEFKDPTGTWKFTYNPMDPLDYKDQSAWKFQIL
HSF1, sequence (Q00613 whole entry): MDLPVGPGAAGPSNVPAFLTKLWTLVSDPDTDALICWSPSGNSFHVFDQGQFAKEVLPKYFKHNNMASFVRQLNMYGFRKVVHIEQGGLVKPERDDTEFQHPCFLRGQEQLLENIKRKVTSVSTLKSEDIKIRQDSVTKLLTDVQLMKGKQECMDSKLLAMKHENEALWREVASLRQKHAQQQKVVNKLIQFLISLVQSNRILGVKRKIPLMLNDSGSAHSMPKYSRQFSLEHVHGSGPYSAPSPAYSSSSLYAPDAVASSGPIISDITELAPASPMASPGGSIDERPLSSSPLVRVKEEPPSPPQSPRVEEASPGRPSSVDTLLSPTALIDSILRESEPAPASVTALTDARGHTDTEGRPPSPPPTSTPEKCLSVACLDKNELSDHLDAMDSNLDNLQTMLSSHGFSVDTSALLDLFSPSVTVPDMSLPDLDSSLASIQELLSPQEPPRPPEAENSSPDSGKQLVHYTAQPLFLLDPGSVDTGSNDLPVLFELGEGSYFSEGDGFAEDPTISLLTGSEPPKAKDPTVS

For ATACTA, the binding signal with FLI1 was 1.16 fold enrichment (6-mer frequency, TF over GST control); with ELK1, 1.11 fold enrichment (6-mer frequency, TF over GST control); with GABPA it was 1.25 fold enrichment (6-mer frequency, TF over GST control); in the experiment with ERG, 1.17 fold enrichment (6-mer frequency, TF over GST control); with ELF1 it was 1.21 fold enrichment (6-mer frequency, TF over GST control); in the experiment with EHF it was 1.22 fold enrichment (6-mer frequency, TF over GST control). Moreover, the binding signal in the experiment with SPI1 is 1.13 fold enrichment (6-mer frequency, TF over GST control); with SPIB it was 1.22 fold enrichment (6-mer frequency, TF over GST control); with ELK3, 1.06 fold enrichment (6-mer frequency, TF over GST control); in the experiment with FEV it was 1.13 fold enrichment (6-mer frequency, TF over GST control); with ETV5, 1.13 fold enrichment (6-mer frequency, TF over GST control); with HSF1, 1.34 fold enrichment (6-mer frequency, TF over GST control). For the same sequence, the binding signal is 1.1 fold enrichment (6-mer frequency, TF over GST control) in the experiment with SPIC; 1.19 fold enrichment (6-mer frequency, TF over GST control) with ELF4; 1.19 fold enrichment (6-mer frequency, TF over GST control) in the experiment with ELK4; 1.14 fold enrichment (6-mer frequency, TF over GST control) with ETV2; 1.08 fold enrichment (6-mer frequency, TF over GST control) in the experiment with ELF3; 1.38 fold enrichment (6-mer frequency, TF over GST control) with CRX. Also, the binding signal with ETV1 is 1.1 fold enrichment (6-mer frequency, TF over GST control).
